Shown are actives, neighbours in structure and some others; about 3.6% of the full set was active somewhere.
HTT-AS act – Primary qHTS for Identification of Small Molecule Activators of Huntingtin-Antisense Promoter Activity; HEK293 HTT-AS promoter firefly luciferase reporter, 24 h; response scale: percent change from vehicle, -100% = no light; Potency, µM (top dose mostly 57.5 µM), inactives show at the top dose activity change, positive = activation, actives largely listed as activators; AID 1508624, 2021; hit rate 0.24% among 48,000; further: potency means the concentration at half of the fitted maximal effect; nearly all actives have a fitted effect of over 55% in size
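Firefly luciferase readout (Dual-Glo, 10 min RT) after 24 h, 37 °C compound exposure (final up to 57.5 uM) of HEK293 reporter cells cultured 24 h beforehand; PTC124 at 50 uM final as control inhibitor; activity scaled vehicle 0%, zero RLU -100%.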
S16 viability – Cell viability qHTS assay in S16 Pmp22-F2sN cells; Potency, µM (doses to about 57.5 µM), without a hit: top-dose activity change, negative = cytotoxicity, hits mostly cytotoxic; hit rate 0.48% among 43,000; S16 Pmp22-F2sN Schwann cells viability, CellTiter-Glo, 24 h; AID 1508642, 2021; further: potency means the concentration at half of the fitted maximal effect; on the % scale 0 is the no-effect control and ±100 the full control effect; nearly all actives have a fitted effect of over 65% in size
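S16 Pmp22-F2sN Schwann cells (500-1,000/well) in phenol-red-free DMEM with 10% FBS received 23 nL compound by pin tool for 24 h at 37 °C. Viability was then read as CellTiter-Glo luminescence after 15 min at room temperature.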
pS6 MEF inh – Acumen qHTS Assay for Inhibitors of the mTORC1 Signaling Pathway in MEF (Tsc2-/-, p53-/-) Cells: Sytravon. AID 493208, 2011. Potency, µM (titrated, usually from 38.3 µM), without a hit: at the highest dose activity change, negative = inhibition, actives largely listed as inhibitors. Tsc2-/- p53-/- MEF, phospho-rpS6 immunofluorescence/PI, 24 h. hit rate 0.78% among 44,000;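 further: potency means the concentration at half of the fitted maximal effect; plate controls were DMSO for no effect and rapamycin for full effect; nearly all actives have a fitted effect of over 50% in size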
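Cell-based qHTS: Tsc2-/- p53-/- MEF, 24 h cpd, 37 °C; fix/perm, anti-phospho-S6 Alexa-488 + PI; Acumen 488 nm scan; pS6/PI ratio, % positive cells; rapamycin 7.5 nM = inhibition ref; PI count = viability.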
HTT prom inh – Primary qHTS for Identification of Small Molecule Inhibitors of Huntingtin Promoter Activity | AID 1508623, 2021 | Potency, µM (doses to about 57.5 µM), for the others: at the highest dose activity change, negative = inhibition, usual class: inhibitors | hit rate 0.93% among 48,000 | HEK293 HTT promoter firefly luciferase reporter, 24 h; further: potency means the concentration at half of the fitted maximal effect; nearly all actives have a fitted effect of over 50% in size
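HEK293 luciferase promoter-reporter cells (2,500/well) plated 24 h, then compounds added at up to 57.5 uM final for 24 h at 37 °C. Firefly luminescence by Dual-Glo, normalized to vehicle (0%) and zero RLU (-100%).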
PMP22 txn – Cell-based coincidence reporter assay to measure PMP22 gene transcription in S16 Pmp22-F2sN cells - Primary screen. Potency, µM (titrated, usually from 57.5 µM), without a hit: top-dose activity change, negative = inhibition, actives largely listed as inhibitors. hit rate 2% among 43,000. S16 Pmp22-F2sN Schwann cells (luciferase reporters placed in the Pmp22 gene), FLuc/NLuc coincidence luminescence, 24 h; active means clear falling dose curves in both reporters; inconclusive means both reporters move, but less clearly or upward; inactive means either reporter flat; the % is the NLuc reporter signal; further: potency means the concentration at half of the fitted maximal effect; on the % scale 0 is the no-effect control and ±100 the full control effect
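Luminescent read-out of sequential FLuc and NLuc signals from a reporter embedded in the Pmp22 3' UTR of S16 Schwann cells, taken after 24 h compound exposure at 37C; compounds reducing both signals score as inhibitors of expression.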
OvCa metastasis – Primary qHTS assay for Inhibitors of ovarian cancer metastasis using an organotypic tumor microenvironment (TME) model; SKOV3ip1-GFP adhesion/invasion on 3D omental model, fluorescence; AID 1963576, 2024; hit rate 0.1% among 46,000; Potency, µM (doses to about 45.8 µM), for inactives: at the highest dose activity change, negative = inhibition, usual class: inhibitors;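 further: potency means the concentration at half of the fitted maximal effect; plate controls were DMSO wells for no effect and tomatine positive control wells for full effect; nearly all actives have a fitted effect of over 65% in size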
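A 3D layer of primary human omental fibroblasts, mesothelial cells, fibronectin and collagen I, grown 48 hr, received SKOV3ip1-GFP cells in serum-free medium plus compounds at 0.36-46 umol/L. After 2 hr RT and 16 hr 37 C, fixed adherent GFP cells were counted; normalized to DMSO and tomatine.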
NLuc sat counter – Biochemical NLuc saturation counterscreen for small molecule modulators of PMP22 gene expression - Nano-Glo assay; shares compounds with PMP22 txn; Secreted NLuc enzyme (filtered S16 cell medium), Nano-Glo luminescence; Potency, µM (series often up to 57.5 µM), inactives show at the top dose activity change, negative = inhibition, hits mostly inhibitors; hit rate 4% among 690; AID 1508638, 2021; further: potency means the concentration at half of the fitted maximal effect; on the % scale 0 is the no-effect control and ±100 the full control effect
NLuc Km counter – Biochemical coelenterazine-based NLuc counterscreen for small molecule modulators of PMP22 gene expression - Km assay | shares compounds with PMP22 txn | secreted NLuc enzyme, coelenterazine luminescence, Km conditions | Potency, µM (series often up to 57.5 µM), without a hit: at the highest dose activity change, negative = inhibition, usual class: inhibitors | hit rate 5% among 690; further: potency means the concentration at half of the fitted maximal effect; on the % scale 0 is the no-effect control and ±100 the full control effect
FLuc ctr PMP22 – Biochemical FLuc counterscreen for small molecule modulators of PMP22 gene expression | purified P. pyralis FLuc, luminescence, 10 min | shares compounds with PMP22 txn | 690 tested, under 10 active | Potency, µM (series often up to 57.5 µM), for the others: at the highest dose activity, negative = inhibition, usual class: inhibitors; further: % of control where 0% means no effect
Target sequence (P08659 whole entry, looked up): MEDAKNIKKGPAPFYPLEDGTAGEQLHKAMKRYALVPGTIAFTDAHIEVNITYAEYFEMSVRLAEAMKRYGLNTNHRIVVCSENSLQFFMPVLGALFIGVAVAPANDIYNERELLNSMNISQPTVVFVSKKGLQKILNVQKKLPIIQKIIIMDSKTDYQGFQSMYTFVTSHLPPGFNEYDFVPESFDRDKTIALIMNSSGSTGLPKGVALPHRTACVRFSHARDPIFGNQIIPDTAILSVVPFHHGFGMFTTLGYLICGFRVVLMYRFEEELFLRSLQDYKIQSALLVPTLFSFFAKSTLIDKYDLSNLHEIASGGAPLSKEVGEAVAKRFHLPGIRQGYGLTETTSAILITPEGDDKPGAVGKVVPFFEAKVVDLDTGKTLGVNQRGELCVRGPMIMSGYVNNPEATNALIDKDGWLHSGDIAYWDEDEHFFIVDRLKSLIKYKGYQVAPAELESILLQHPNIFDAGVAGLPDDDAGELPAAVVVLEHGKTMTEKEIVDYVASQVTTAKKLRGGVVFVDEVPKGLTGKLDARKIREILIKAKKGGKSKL
S16 viab conf – Cell viability qHTS assay in S16 Pmp22-F2sN cells - Confirmatory screen; shares compounds with PMP22 txn; S16 Schwann cells viability, CellTiter-Glo ATP luminescence, 24 h; Potency, µM (doses to about 57.5 µM), for the others: top-dose activity change, negative = viability loss, hits mostly cytotoxic; hit rate 7% among 690; further: potency means the concentration at half of the fitted maximal effect; on the % scale 0 is the no-effect control and ±100 the full control effect
PMP22 txn cnf – Cell-based coincidence reporter assay to measure PMP22 gene transcription in S16 Pmp22-F2sN cells - Confirmatory screen; shares compounds with PMP22 txn; S16 Schwann cells Pmp22-F2sN, dual luciferase, 24 h; Potency, µM (titrated, usually from 57.5 µM), for the others: top-dose activity change, negative = inhibition, actives largely listed as inhibitors; hit rate 22% among 690; AID 1508646, 2021; active means clear falling dose curves in both reporters; inconclusive means both reporters move, but less clearly or upward; inactive means either reporter flat; the % is the FLuc reporter signal; further: potency means the concentration at half of the fitted maximal effect
* marks the source's active call; other numbers are inactive results; i = inactive; u = inconclusive; x = no result shown; [ ] = remark or other dose. Unless noted, the call rests on the fitted dose curve; in most records, active means well fitted curve in the direction sought with a large enough effect; inconclusive means small, poorly fitted or top-dose-only effect, or another doubt; inactive means no such curve, though single readings can be large; an effect the other way counts as inactive or inconclusive.

SMILES | HTT-AS act | S16 viability | pS6 MEF inh | HTT prom inh | PMP22 txn | OvCa metastasis | NLuc sat counter | NLuc Km counter | FLuc ctr PMP22 | S16 viab conf | PMP22 txn cnf
CCc1ccccc1NC(=O)CSc1ncc(S(=O)(=O)c2ccc(C(C)C)cc2)c(N)n1 | -43.3% | -2.1% | 0.3% | u | 17.9µM* | i | u | 1.0% | 4.8% | 21.4% | u
CCCCCOc1ccc(/C=C/C(=O)Nc2sc(C)c(C)c2C(=O)OCC)cc1OC | 2.1% | -14.8% | 2.7% | 1.8% | 7.13µM* | -29.6% | -6.2% | 0.5% | -9.6% | 6.7% | -18.8%
COCCN1Cc2cccc(C(=O)Nc3ccc(C)c(F)c3)c2C1=O | -12.0% | -6.8% | 0.8% | -24.6% | -8.2% | 1.1% | x | x | x | x | x
Cc1ccc(CCNC(=O)c2ccc(Nc3nc4ccccc4n4nnnc34)cc2)cc1 | 2.9% | -9.6% | 1.0% | -5.6% | u | 1.6% | -12.6% | 1.2% | -3.0% | 24.3µM* | u
Cc1cccn2c(=O)c3cc(C#N)c(=O)n(-c4nnc(SCc5ccc(F)cc5)s4)c3nc12 | -4.5% | u | -4.7% | -14.2% | 10µM* | 2.1% | -6.9% | -1.5% | 11.5% | 8.3% | -28.4%
CC(C)(C)OC(=O)N[C@H]1CCCCCC=C[C@@H]2C[C@@]2(C(=O)NS(=O)(=O)C2CC2)NC(=O)[C@@H]2C[C@@H](OC(=O)N3Cc4cccc(F)c4C3)CN2C1=O | -22.2% | x | x | -13.4% | x | 10.4% | x | x | x | x | x
CC(=O)N1CCN(c2ccc(OCc3nn(C)c(C)c3-c3cccc4c(CCCOc5cc(C)c(Cl)c(C)c5)c(C(=O)O)n(Cc5cccnc5)c34)cc2)CC1 | -21.8% | x | x | 0.5% | x | 19.4% | x | x | x | x | x
COc1ccc2c(c1)Cc1sc(NC(=O)c3cccc(Br)c3)nc1-2 | -20.0% | 11.4% | 3.4% | -29.9% | -35.2% | -16.4% | x | x | x | x | x
COc1cc2nccc(Oc3ccc(NC(=O)NC4CC4)c(Cl)c3)c2cc1C(N)=O | -22.4% | x | x | u | x | -1.2% | x | x | x | x | x
COc1cc(/C=C(\C#N)c2nc3ccccc3[nH]2)ccc1OCc1ccccc1F | -36.4% | 4.6% | 3.2% | u | 12.6µM* | -9.7% | u | u | -5.4% | -1.9% | u
Cn1c(-c2cccc(Br)c2)cnc1NCc1cccc(F)c1 | -23.4% | -10.8% | u | -20.5% | u | -1.1% | -10.6% | u | 1.2% | -21.2% | -26.8%
CCc1nn(CC(=O)N2CCN(c3cccc(C)c3C)CC2)c(=O)c2cc3sccc3n12 | -7.0% | 3.9% | 0.8% | -5.7% | 2.6% | -1.5% | x | x | x | x | x
COc1cc(OC)c(OC)cc1CN1CCc2nc(N3CCN(c4ccccc4F)CC3)ncc2C1 | -44.2% | -10.3% | 0.0% | u | u | -1.3% | -9.1% | 3.0% | -1.6% | -1.1% | u
CCN(C(=O)CSc1nc(-c2ccccc2)no1)c1cccc(C)c1 | -75.7% | -8.5% | 6.1% | 3.16µM* | 12.9µM* | -22.5% | 19.3µM* | 4.85µM* | -12.6% | u | 35.0%
COc1ccccc1Nc1nn2c(=O)c3ccc(C(=O)NC(C)c4ccccc4)cc3nc2s1 (configuration not stated) | -21.2% | 6.1% | -6.4% | -15.1% | -14.7% | 5.9% | x | x | x | x | x
Clc1ccc2ncc(-c3cccc(NC4CNC4)n3)n2c1 | -6.1% | x | x | -24.6% | x | 20.1% | x | x | x | x | x
O=c1[nH]c(-c2ccc(C(F)(F)F)cc2)nc2c1CSCC2 | -4.6% | x | x | -1.0% | x | -15.6% | x | x | x | x | x
CCOC(=O)C1CCN(C(=O)c2ccc3c(=O)n4nc(Nc5ccccc5)sc4nc3c2)CC1 | -25.6% | 4.2% | -4.6% | -34.1% | 5.32µM* | i | u | u | u | 5.9% | -23.1%
CCCCCOc1ccc(/C=C/C(=O)Nc2sc(C(C)=O)c(C)c2C(=O)OCC)cc1OC | 2.8% | 19.0% | -10.3% | 5.4% | 7.51µM* | 20.0% | 0.6% | -1.0% | -2.5% | 4.6% | -6.8%
CCc1ccc(S(=O)(=O)c2nnn3c2nc(N(CC)Cc2ccccc2)c2cc(Cl)ccc23)cc1 | 9.2% | -10.8% | -3.4% | 4.8% | 6.7µM* | 0.5% | -0.9% | 1.9% | 3.9% | 4.9% | -13.9%
CC(=O)c1ccc(NC(=O)CSC2=Nc3ccccc3N=C(c3ccc(F)cc3)C2)cc1 | -37.1% | u | 3.8% | -2.4% | 14.5µM* | 15.6% | u | u | -0.1% | -6.2% | u
Cc1ccnc(NC(c2ccccc2F)c2ccc3cccnc3c2O)c1 (configuration not stated) | -48.7% | u | u | u | u | i | x | x | x | x | x

Screening results (PubChem BioAssay)
